About 83,000 compounds went through this panel and 20% of them were active in at least one assay; those are over-represented in the sample as a whole.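 The test compound was applied at a single concentration to cells in 96-well plates for 48 hours, and percent growth was recorded.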 A number with no mark means an inactive call. Active and inactive are the calls of the source. The calls were made as follows: active = growth percent below 10; inactive = the rest.
Columns and labels:
Assay in all cases: NCI-60 one-dose screen, 48 h (100 = growth as untreated, 0 = no growth, -100 = all killed)
Conditions in all cases: 10 µM unless noted
SK-MEL-2 melanoma = tested on: SK-MEL-2 melanoma
EKVX NSCLC = tested on: EKVX NSCLC
SN12C renal = tested on: SN12C renal
UO-31 renal = tested on: UO-31 renal
TK-10 renal = tested on: TK-10 renal
ACHN renal = tested on: ACHN renal
CAKI-1 renal = tested on: CAKI-1 renal
A498 renal = tested on: A498 renal
CCRF-CEM leukemia = tested on: CCRF-CEM leukemia
MOLT-4 leukemia = tested on: MOLT-4 leukemia
SR leukemia = tested on: SR leukemia
RPMI-8226 leukemia = tested on: RPMI-8226 leukemia
OVCAR-8 ovarian = tested on: OVCAR-8 ovarian
OVCAR-5 ovarian = tested on: OVCAR-5 ovarian
OVCAR-4 ovarian = tested on: OVCAR-4 ovarian
SK-OV-3 ovarian = tested on: SK-OV-3 ovarian
IGROV1 ovarian = tested on: IGROV1 ovarian
OVCAR-3 ovarian = tested on: OVCAR-3 ovarian
HS 578T breast = tested on: HS 578T breast
NCI/ADR-RES ovarian = tested on: NCI/ADR-RES ovarian

SMILES | growth (SK-MEL-2 melanoma) [%] | growth (EKVX NSCLC) [%] | growth (SN12C renal) [%] | growth (UO-31 renal) [%] | growth (TK-10 renal) | growth (ACHN renal) [%] | growth (CAKI-1 renal) | growth (A498 renal) | growth (CCRF-CEM leukemia) | growth (MOLT-4 leukemia) | growth (SR leukemia) | growth (RPMI-8226 leukemia) | growth (OVCAR-8 ovarian) [%] | growth (OVCAR-5 ovarian) [%] | growth (OVCAR-4 ovarian) [%] | growth (SK-OV-3 ovarian) [%] | growth (IGROV1 ovarian) [%] | growth (OVCAR-3 ovarian) | growth (HS 578T breast) | growth (NCI/ADR-RES ovarian)
CC1(C)O[C@H]2OC3CCC(=O)CC3(O)[C@H]2O1 (stereo not given in full) | 102 | 112 | 103 | 79.5 | 97.7% | 110 | 101% | 95.1% | 106% | 112% | 107% | 96% | 98.2 | 107 | 110 | 94.9 | 108 | 104% | 97% | 102%
Cn1cc(-c2nonc2-c2c[nH]c3ccccc23)c2ccccc21 | 51.2 | 26 | 23.4 | 15.6 | 47.7% | 31.1 | 20.4% | -13.4% (active) | 7.68% (active) | 8.23% (active) | 11.6% | 8.96% (active) | 16 | 25.9 | 30.5 | 18.9 | 24.4 | -17.7% (active) | 6.76% (active) | 5.05% (active)
Cc1ccc(Nc2nc(-c3ccc(F)cc3)c(C#N)c(=O)n2C)cc1 | 70.8 | 54.6 | 62.9 | 44.8 | 55.4% | 63 | 59.3% | 42.7% | 98.8% | 81.5% | 62.3% | 89.4% | 67.3 | 63.4 | 51 | 60.1 | 67.5 | 61.5% | 44.8% | 76.2%
C[N+](C)(C/C=C/c1ccccc1)Cc1ccccc1 | 93.7 | 92.7 | 101 | 82.4 | 96.3% | 99.4 | 97.2% | 94.6% | 149% | 103% | 97.7% | 123% | 107 | 81.2 | 97.4 | 107 | 94.5 | 96.4% | 106% | 99.1%
Cn1cc(-c2nn3cc(-c4ccccc4)nc3s2)c2ccccc21 | 79.6 | 72.5 | 78.7 | 42.8 | 95.5% | 74.2 | 55.3% | 85.3% | 76.4% | 65.3% | 13.2% | 91.2% | 89.4 | 70.5 | 63.6 | 68.7 | 52.1 | 72.7% | 62.3% | 70.5%
COc1ccc(/C(C)=C(\c2ccc(OCCN3CCCCCC3)cc2)c2ccc(OC(=O)c3ccccc3)cc2)cc1 | 54.6 | 74.4 | 56.2 | 26.2 | 74.5% | 72.3 | 52.9% | 82.1% | 26.8% | 17.4% | -8.34% (active) | 19.5% | 56.5 | 72.1 | 42.6 | 81.4 | 46.7 | 64.6% | 35.9% | 60.7%
CCOC(=O)CSc1nc2sc3c(c2c(=O)n1-c1ccc([N+](=O)[O-])cc1)CCCCC3 | 90.9 | 82.8 | 84.3 | 71.4 | 84.7% | 52.8 | 51.2% | 85.3% | 89% | 97% | 76.7% | 91.6% | 58.4 | 72.2 | 31 | 68.3 | 68.7 | 51.8% | 39.7% | 84.3%
Cc1ccccc1CNc1c2ccccc2nc2ccccc12 | 40.2 | 38.4 | 24.3 | 15.5 | 38.7% | 11.6 | 25.1% | -2.25% (active) | 17.6% | 8.85% (active) | 2.71% (active) | -8.88% (active) | 21 | 36.7 | 32.9 | 40.8 | 14.8 | 31.3% | 35.7% | 24.9%
CCN(CC)CCNC(=O)c1ccc(-c2nc3ccc4[nH]ncc4c3c3c2CCCC3)cc1 | 60.5 | 51 | 70.9 | 40.3 | 47.7% | 24.7 | 9.09% (active) | 16.9% | 47% | 50% | 6.02% (active) | 52.1% | 59 | 87.3 | 76.1 | 44.1 | 35.3 | 78.4% | 41.6% | 70.9%
CCN(CC)CCCC(C)Nc1ccc2cc(OC)ccc2n1 (stereo not given) | 116 | 91.4 | 104 | 91.3 | 106% | 107 | 101% | 84.5% | 107% | 116% | 120% | 97% | 99.8 | 109 | 62 | 113 | 105 | 98.8% | 99.9% | 108%
CCCCC(=O)Nc1ncc(Cc2ccccc2Cl)s1 | 55.8 | 57.6 | 42.4 | 44.6 | 62.8% | 61.4 | 37.8% | 48.5% | 57.3% | 28.5% | 25.8% | 49.2% | 49 | 59 | 68.1 | 63.3 | 45.4 | 30.1% | 31.3% | 23.7%
CCOC(=O)N1CCN(S(=O)(=O)c2oc(-c3ccc(Cl)cc3)nc2C#N)CC1 | 83.8 | 101 | 92.6 | 81.5 | -27% (active) | 76.1 | 101% | 126% | 1.71% (active) | 5.33% (active) | 4.64% (active) | 67.3% | 70.8 | 106 | 103 | 102 | 87.9 | 32.2% | 102% | 102%
CCC(C)Nc1ccc(NC(C)CC)cc1 (stereo not given) | 91.6 | 86 | 19.8 | 84.4 | 107% | 85.5 | 96.2% | 97.5% | 79% | 59.1% | 76.1% | 65.8% | 89.2 | 103 | 84.1 | 98.4 | 65.4 | 28.6% | 110% | 94.5%
Cc1cccc(NC(=O)CSc2nc3ccc([N+](=O)[O-])cc3[nH]2)c1 | 98.5 | 70.9 | 80.7 | 54.2 | 97.3% | 82.5 | 61.4% | 63.5% | 78.4% | 77.2% | 96.2% | 55.5% | 83.6 | 99.2 | 59.3 | 88.2 | 87.4 | 72.7% | 83.4% | 74.4%
C#CC#CC#CC#CC#CC#CC#CC#CC[C@H]1OC[C@@H](COC(=O)O[C@@H](C(=O)O[C@H]2C[C@@]3(O)[C@@H](OC(=O)c4ccccc4)[C@@H]4[C@]5(OC(C)=O)CO[C@@H]5C[C@H](O)[C@@]4(C)C(=O)[C@H](OC(C)=O)C(=C2C)C3(C)C)[C@@H](NC(=O)c2ccccc2)c2ccccc2)O1 | 76.2 | 75.4 | 50.2 | 102 | 86.5% | 89.9 | 79.6% | 45.4% | 36.2% | 42.5% | 25.9% | 26% | 59.7 | 47 | 68.3 | 61.7 | 49.2 | 22.6% | 44.3% | 108%

From PubChem BioAssay (NCI)
